Experimental data reported in PubChem BioAssay (Tox21).
Values joined by “and” are separate entries in the source; they are usually repeats but may differ in a detail not shown here. Identical values can stand only once. Results filed as inconclusive are left out. More than one record can exist for a structure, and the calls need not agree. Active and inactive are the calls of the source. Unless noted, the call rests on the fitted dose curve; in most records, active means well fitted curve in the direction sought with a large enough effect in the repeat runs; inconclusive means weak or mixed curves; inactive means no such curve, though single readings can be large; an effect the other way counts as inactive or inconclusive.

How the values were obtained:
[1] = qHTS assay to identify small molecule agonists of H2AX - cell viability counter screen (AID 1224847; calls by dose curve; further: nearly all actives have a fitted effect of over 30% in size; further: potency means the concentration at half of the fitted maximal effect)
Outline: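 CHO-K1 wt, 1000 cells/well, o/n 37C; cpds 15 conc, 3 h 37C, 0.76% DMSO; CellTiter-Glo, 30 min RT, luminescence.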

[2] = qHTS assay to identify small molecule antagonists of the estrogen related receptor (ERR) signaling pathway from Tox21 library (AID 1224848); further: nearly all actives have a fitted effect of over 50% in size; further: potency means the concentration at half of the fitted maximal effect
Outline: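 ERR cell line, 2,000 cells/well. 6 h settle, then compound (DMSO) added; 18 h at 37 C; ONE-Glo luminescence after 30 min RT.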

[3] = qHTS assay to identify small molecule agonists of the estrogen related receptor (ERR) signaling pathway from Tox21 library (AID 1224849; calls by dose curve; further: nearly all actives have a fitted effect of over 15% in size); details: ERR reporter cell line, ONE-Glo luciferase, 18 h
Outline: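 Luminescent agonist read-out (One-Glo, 30-minute room-temperature incubation) following 18-hour compound treatment at 37 C of the ERR cell line, which had been plated 6 hours before dosing.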

[4] = qHTS RealTime-Glo MT Cell Viability Assay in HepG2 cells - 24 hour (AID 1224867); further: nearly all actives have a fitted effect of over 50% in size; further: potency means the concentration at half of the fitted maximal effect
Outline: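 Luminescence read-out: viable HepG2 cells reduce a prosubstrate to a NanoLuc substrate, giving a signal proportional to live cell number. Reads taken at 0, 8, 16, 24, 32 and 40 h of compound exposure at 37 C.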

[5] = qHTS RealTime-Glo MT Cell Viability Assay in HEK293 cells - 32 hour (AID 1224868); further: nearly all actives have a fitted effect of over 50% in size; further: potency means the concentration at half of the fitted maximal effect
Outline: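 Nonlytic real-time viability readout: viable cells convert prosubstrate to NanoLuc substrate, giving luminescence proportional to live cell number. HEK293, 600 cells/well, compound added after 5 h, continuous culture at 37 C.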

[6] = A CellTox Green Cytotoxicity Assay to monitor cytotoxicity in HEK293 cells - 0 hour (AID 1224869); further: nearly all actives have a fitted effect of over 50% in size; further: potency means the concentration at half of the fitted maximal effect
Outline: (§1)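 Fluorescence from a DNA-binding dye excluded by viable cells was measured repeatedly in the same HEK293 wells (600 cells/well) during continuous compound exposure at 37 C. Each assay gives one read point: 0, 8, 16, 24, 32 or 40 h.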

[7] = qHTS RealTime-Glo MT Cell Viability Assay in HepG2 cells - 40 hour (AID 1224870); further: nearly all actives have a fitted effect of over 50% in size; further: potency means the concentration at half of the fitted maximal effect
Outline: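 Real-time viability: cells seeded at 600 per well together with NanoLuc and cell-permeant prosubstrate, compounds added after 5 h incubation. Luminescence tracked at 0, 8, 16, 24, 32 and 40 h of exposure.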

[8] = qHTS assay to identify small molecule agonists of the hypoxia (HIF-1) signaling pathway (AID 1224846; active means well fitted activation curve with a large enough effect in the signal ratio in the repeat runs, not every such curve was filed as active; the % refers to the signal ratio)
Outline: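 Compounds added to ME-180 cells carrying hypoxia-response-element beta-lactamase reporter (0.5% dialyzed FBS, 5 h preplating), 17 h at 37C; agonist activity detected by CCF4-AM B/G FRET read-out.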

[9] = A CellTox Green Cytotoxicity Assay to monitor cytotoxicity in HEK293 cells - 40 hour (AID 1224871); further: nearly all actives have a fitted effect of over 45% in size; further: potency means the concentration at half of the fitted maximal effect
Outline: as §1

[10] = at 92.4 µM (top of the series) unless noted
On the % scale 0 is the no-effect control and ±100 the full control effect.

CCOP(=S)(OCC)OC(Cl)C(Cl)(Cl)Cl (stereo not given)
inactive: Potency [1] | Potency [2] | activity change, positive = activation [3, 10] 4.56% | Potency [4] | Potency [5] | Potency [6] | Potency [7]

CS(=O)(=O)c1ccc(C(=O)C2C(=O)CCCC2=O)c([N+](=O)[O-])c1
inactive: outcome [8] | Potency [2] | Potency [4] | Potency [7]
active: Potency [6] 44.4 µM | Potency [9] 44.4 µM

CN(C)c1ccc(N=Nc2ccccc2)cc1
inactive: outcome [8] | Potency [4] | Potency [6] | Potency [7]

C[C@]12CC[C@H]3[C@@H](CCC4=CC(=O)CC[C@@]43C)[C@@H]1CC[C@@H]2O
inactive: Potency [1] | Potency [4] | Potency [6] | Potency [7]
active: Potency [5] 48.6 µM

Nc1ccc(Sc2ccc(N)cc2)cc1
inactive: outcome [8] | Potency [2] | activity change, positive = activation [3, 10] 9.92% | Potency [4] | Potency [5] | Potency [6] | Potency [9]

Cc1c(Cl)c(=O)oc2cc(OP(=O)(OCCCl)OCCCl)ccc12
inactive: outcome [8] | Potency [1] | Potency [6] | Potency [7] | Potency [9]

CCN(CC)c1c([N+](=O)[O-])cc(C(F)(F)F)c(N)c1[N+](=O)[O-]
active: Potency [1] 113 µM | Potency [5] 19.5 µM
inactive: outcome [8] | Potency [6] | Potency [7]

O=c1oc2ccccc2c(O)c1Cc1c(O)c2ccccc2oc1=O
inactive: Potency [1] | activity change, positive = activation [3, 10] -18.2% [at 42.5 µM] | Potency [4] | Potency [5] | Potency [6] | Potency [7] | Potency [9]

CC(=O)c1cc(C(C)(C)C)cc2c1CCC2(C)C
active: Potency [9] 38.9 µM
inactive: outcome [8] | Potency [2] | activity change, positive = activation [3, 10] -2.02% | Potency [4] | Potency [5] | Potency [6] | Potency [7]

O=C1C=CC(=O)c2ccccc21
inactive: Potency [6]
active: Potency [1] 20.1 µM | Potency [2] 27.3 µM | Potency [4] 21.9 µM | Potency [5] 5.49 µM | Potency [7] 24.5 µM | Potency [9] 3.89 µM

O=C1c2ccccc2C(=O)C1C(=O)C(c1ccccc1)c1ccc(Cl)cc1 (stereo not given)
inactive: Potency [1] | activity change, positive = activation [3, 10] -59.3% | Potency [4] | Potency [5] | Potency [6] | Potency [7] | Potency [9]
active: Potency [2] 9.69 µM

OC(Cc1ccccc1Cl)(Cn1cncn1)C1(Cl)CC1 (stereo not given)
inactive: outcome [8] | activity change, positive = activation [3, 10] -38.2% | Potency [6]
active: Potency [2] 48.6 µM | Potency [5] 49 µM

CC(C)(C)c1ccc(CSc2cnn(C(C)(C)C)c(=O)c2Cl)cc1
inactive: outcome [8] | Potency [6] | Potency [7] | Potency [9]
active: Potency [2] 0.0054 µM | Potency [5] 0.011 µM

CCOP(=S)(OCC)SCS(=O)(=O)CC
inactive: Potency [1] | Potency [2] | activity change, positive = activation [3, 10] -5.31% | Potency [4] | Potency [6] | Potency [9]

O=C(CBr)c1ccc(O)cc1
inactive: outcome [8] | Potency [1] | Potency [4] | Potency [6] | Potency [7] | Potency [9]

Clc1ccc(C(c2ccccc2Cl)C(Cl)(Cl)Cl)cc1 (stereo not given)
active: Potency [1] 101 µM and 66.2 µM | Potency [2] 61.5 µM and 40.2 µM
43.9 µM (active) and inactive: Potency [9]
49.3 µM (active) and inactive: Potency [5]
inactive: activity change, positive = activation ([3]; at 42.5 µM (top of the series)) -15.1% | activity change, positive = activation ([3]; at 92.4 µM (top of the series)) -41.5% | Potency [4] | Potency [6] | Potency [7]

O=c1c(C2CC(c3ccc(-c4ccc(Br)cc4)cc3)Cc3ccccc32)c(O)sc2ccccc12 (stereo not given)
active: Potency [2] 7.5 µM
inactive: Potency [1] | Potency [5] | Potency [6] | Potency [9]

CCOP(=S)(OCC)SCCS(=O)(=O)CC
inactive: outcome [8] | Potency [2] | activity change, positive = activation [3, 10] 1.7% | Potency [4] | Potency [5] | Potency [6] | Potency [7] | Potency [9]

Oc1ccc(C2(c3ccc(O)cc3)c3ccccc3-c3ccccc32)cc1
active: Potency [1] 89.8 µM | Potency [4] 54.9 µM | Potency [5] 43.6 µM
inactive: activity change, positive = activation [3, 10] -78.7% | Potency [6] | Potency [9]

CC(Cc1ccc(C(C)(C)C)cc1)CN1C[C@@H](C)O[C@@H](C)C1 (stereo not given in full)
active: Potency [1] 63.5 µM | Potency [9] 49 µM
inactive: activity change, positive = activation [3, 10] -8.81% | Potency [4] | Potency [5] | Potency [6] | Potency [7]

C=CCC1=C(C)C(OC(=O)C2C(C=C(C)C)C2(C)C)CC1=O (stereo not given)
inactive: activity change, positive = activation [3, 10] -28.6% | Potency [6]
active: Potency [1] 60.1 µM | Potency [2] 20.5 µM | Potency [5] 26 µM

O=c1[nH]c2ccccc2n1CCCN1CCC(n2c(=O)[nH]c3cc(Cl)ccc32)CC1
inactive: Potency [4] | Potency [6] | Potency [7] | Potency [9]
active: Potency [5] 10.7 µM

CC(=O)/C=C/c1ccc2c(c1)OCO2
inactive: Potency [4] | Potency [5] | Potency [6] | Potency [7] | Potency [9]
active: Potency [2] 43.5 µM

COc1cccc(C(=O)CCN[C@@H](C)[C@H](O)c2ccccc2)c1
active: Potency [7] 23.9 µM
inactive: Potency [2] | Potency [6]

S=C(SSC(=S)N1CCCCC1)N1CCCCC1
inactive: Potency [6]
active: Potency [2] 0.473 µM | Potency [5] 15.1 µM | Potency [9] 0.151 µM

ClC1=C(Cl)C2(Cl)C3C(Cl)C=CC3C1(Cl)C2(Cl)Cl (stereo not given)
active: Potency [1] 113 µM | Potency [5] 49.2 µM and 49 µM | Potency [9] 55.2 µM and 49 µM
inactive: Potency [6]

BrC(Br)C(Br)(Br)Br
inactive: Potency [4] | Potency [6] | Potency [7]
active: Potency [5] 43.9 µM | Potency [9] 55.3 µM

CN(C)S(=O)(=O)N(SC(F)(Cl)Cl)c1ccccc1
inactive: Potency [6]
active: Potency [1] 89.8 µM | Potency [4] 11 µM | Potency [5] 3.89 µM | Potency [7] 9.77 µM | Potency [9] 3.09 µM

CN(C)CCc1c[nH]c2ccc(O)cc12
inactive: Potency [1] | Potency [4] | Potency [5] | Potency [6] | Potency [7] | Potency [9]

Clc1ccc(CCC(Cn2ccnc2)Sc2c(Cl)cccc2Cl)cc1 (stereo not given)
inactive: activity change, positive = activation [3, 10] -61.6% [at 42.5 µM] | Potency [6] | Potency [7] | Potency [9]
active: Potency [2] 18.8 µM | Potency [5] 9.52 µM

CN(C)CCc1c[nH]c2cccc(O)c12
inactive: Potency [1] | Potency [4] | Potency [5] | Potency [6] | Potency [9]

S=C=Nc1cccc2ccccc12
inactive: activity change, positive = activation [3, 10] -54.3% | Potency [4] | Potency [5] | Potency [6] | Potency [7] | Potency [9]

CC(=O)O[C@H]1CC[C@@]2(C)C(=CC[C@@H]3[C@@H]2CC[C@]2(C)C(=O)CC[C@@H]32)C1
inactive: Potency [4] | Potency [6] | Potency [7]
active: Potency [1] 101 µM | Potency [5] 49 µM

CNC(C)Cc1ccc2c(c1)OCO2 (stereo not given)
inactive: Potency [1] | Potency [4] | Potency [5] | Potency [6] | Potency [7] | Potency [9]

COc1cccc2c1C(=O)c1c(O)c3c(c(O)c1C2=O)C[C@@](O)(C(=O)CO)CC3OC1CC(N2CCOC(OC)C2)C(O)C(C)O1 (stereo not given in full)
inactive: Potency [2] | activity change, positive = activation [3, 10] -10.4% [at 42.5 µM] | Potency [6] | Potency [9]
active: Potency [4] 1.9 µM | Potency [5] 0.0301 µM
